# Measurements: PMC5540273 (PLoS ONE, 2017)
# System: T1, RSK3(Kin.Dom.1-N-terminal)
# T1 construct: gene RPS6KA2
# Conditions: concentration: 1 μM, replicates: in singlicate; n = 1
# 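Also: KINOMEscan kinase panel screen.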
row,SMILES,%Inh
1,Cc1cccc(-c2nc(-c3ccc(S(C)(=O)=O)cc3)sc2-c2ccncc2)c1,0%
2,CN1c2ccc(CNc3ccc(F)cc3)cc2-c2c(cnn2C)S1(=O)=O,3%
3,O=C1Cc2cc(Nc3nc(NCc4cccc(S(=O)(=O)C(F)(F)F)c4)ncc3C(F)(F)F)ccc2N1,8%
4,COc1cc2c(cc1OC[C@@H](O)CO)ncc1c3ccc(C#N)cc3[nH]c21,11%
5,COc1ccc(S(=O)(=O)NC2CCN(c3cc(C)nc(Nc4cccc(C#N)c4)n3)CC2)cc1.O=C(O)C(F)(F)F [GSK1653539],1%
6,[2H]C([2H])(c1cccc(C(F)(F)F)c1C)n1ccn2c(=O)nc(N3CCOCC3)cc12 [GSK2336394],9%
7,Cc1cccc(-c2nc(Nc3ccc4ncsc4c3)c3ccccc3n2)n1 [GW867588],0%
8,COc1cc2ncn(-c3cc(OCc4sccc4Cl)c(C(N)=O)s3)c2cc1OC [GSK448459],10%
9,CCc1ccnc(/C=C/c2n[nH]c3cc(Sc4ccccc4C(=O)NC)ccc23)c1,13%
10,C[C@@H](Oc1cc(-n2cnc3ccc(NC(=O)NC(C)(C)C)cc32)sc1C(N)=O)c1ccccc1Cl [GSK346294],0%
11,COc1cc2c(cc1OCCN1CCN(C)CC1)ncc1c3ccc(C#N)cc3[nH]c21,33%
12,COCCNC(=O)c1ccc(-c2cc(C(=O)NC3CC3)cc(F)c2C)cc1 [GW868318],16%
13,COc1cc(Nc2nccc(N3CCC(NC(=O)c4cccc(NC(C)=O)c4)C3)n2)cc(OC)c1OC (centres unmarked) [GSK1379754],26%
14,CN1c2ccc(NCc3ccc(F)cc3)cc2-c2c(cnn2C)S1(=O)=O,10%
15,Cc1nnc(-c2ccc3ncc(-c4ccc(S(C)=O)cc4)n3c2)o1 (centres unmarked),0%
16,O=C(NCCCN1CCOCC1)c1cccc(Nc2nccc(Nc3ccc(Oc4ccccc4)cc3)n2)c1 [GW663929],7%
17,Cc1cccc(Cn2ccn3c(=O)cc(N4CCOCC4)nc23)c1 [GSK2297542],19%
18,Nc1nc(-c2ccc3c(N)n[nH]c3c2)cc(N2CCCC2)n1 [GSK2227430],20%

row,SMILES,%Inh
1,Fc1ccc(-c2ncn(CCCN3CCOCC3)c2-c2cccnc2)cc1 [SB-211743],0%
2,O=C(NOCC1CC1)c1ccc(F)c(F)c1Nc1ccc(I)cc1Cl,0%
3,NS(=O)(=O)c1cccc(-c2ccc3ncc(N4CCOCC4)nc3c2)c1 [GSK1535721],0%
4,Cn1ccc2ncnc(Oc3ccc(NC(=O)Nc4ccncc4)c(Cl)c3)c21,0%
5,NS(=O)(=O)c1cccc(-c2ccc3nccc(-c4cccc(S(N)(=O)=O)c4)c3c2)c1 [GW867253],0%
6,CCc1nc(-c2cccc(C)c2)c(-c2ccnc(NCc3ccccc3)c2)s1,0%
7,O=C(Nc1cccc(-c2nn3ncccc3c2-c2ccnc(Nc3cccc(C(F)(F)F)c3)n2)c1)c1c(F)cccc1F [GSK299495],31%
8,O=c1cc(N2CCOCC2)nc2n(Cc3cccc(F)c3)ccn12 [GSK2297430],14%
9,O=C1NC(=O)C(N2CCc3ccccc32)=C1c1cccc(Cl)c1 [SB-408010],10%
10,Cl.Oc1cccc(Nc2ccnc3cc(-c4ccncc4)ccc23)c1 [GW494601],0%
11,COc1ccc(COc2cc(-n3cnc4ccccc43)sc2C(N)=O)cc1 [GSK1024304],17%
12,COc1ccc(Nc2ncc(C#N)c(Nc3ccccc3C(N)=O)n2)cc1N1CCN(C)CC1.Cl [GSK1558669],99.7%
13,Cc1cn2c(=O)cc(N3CCOCC3)nc2n1Cc1cccc(Cl)c1Cl [GSK2334006],16%
14,N#Cc1c(N2CCOCC2)sc(-c2ccn[nH]2)c1-c1ccc(Cl)cc1,13%
15,N#Cc1ccc(-c2cc(-c3c[nH]nc3-c3ccccn3)ccn2)cc1 [GW693028],0%
16,Cc1nnc(-c2ccc3occ(-c4ccc(C(C)O)cc4)c3c2)o1 (centres unmarked),0%
17,Cc1c(Cn2c(C)nn3c(=O)cc(N4CCOC(C)C4)nc23)cccc1C(F)(F)F (centres unmarked) [GSK2344444],3%
